Screening results as filed in PubChem.
Pf Dd2 inh: blocks in vitro growth of P. falciparum Dd2; Potency, µM (series often up to 28.9 µM), for the others: at the top dose activity, negative = inhibition, hits mostly inhibitors; AID 1347417; 120,000 tested, 4.3% active; P. falciparum Dd2 growth, SYBR Green, 72 h; active means well fitted inhibition curve with a large enough effect;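 further: plate controls were DMSO vehicle for no effect and reference drug for full effect; nearly all actives have a fitted effect of over 65% in size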
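Infected erythrocytes (Dd2, 0.3% parasitemia, 2.5% hematocrit final) are added to compound in RPMI-1640/Albumax II medium, grown 72 h at 37C in low oxygen, then lysed with saponin/Triton-X containing SYBR Green and read by fluorescence.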
Numbers without * were called inactive; i = inactive; [ ] = dose if it differs, or a comment. The entries come from a sample that favours hits as a whole. Potency means the concentration at half of the fitted maximal effect.

SMILES | Pf Dd2 inh
COc1ccc(-c2ccnc(N[C@H]3CO[C@H]4[C@@H]3OC[C@H]4OC(=O)Nc3ccc(C(C)(C)C)cc3)n2)cc1 | i
CNC(C)c1ccccc1OC (stereo not given) | -14.4%[44.1 µM]
COCCN1CC(CO)C2(CCN(Cc3ccc(F)c(F)c3)CC2)C1 (stereo not given) | -19.5%
COc1ccc(CNC(=O)C[C@@H]2CCNC[C@@H]2Cc2cc(CN3CCOCC3)on2)cc1 | 15.7%
CC(=O)N1CCc2cc(Br)cc(S(=O)(=O)N3CCC(C(=O)N(C)c4cc(C)ccc4C)CC3)c21 | -9.3%
CCOC(=O)N1CCc2c(sc3c2c(=O)n(-c2ccc(Cl)cc2)c(=O)n3Cc2cccc(C)c2)C1 | -6.5%
C[C@]1(CO)C2CC[C@@H](O)[C@@H](CC(=O)NCc3ccccc3)[C@]2(C)CC[C@H]1OC(=O)Nc1ccccc1 (stereo not given in full) | i
O=C(O)CCCNc1cc(N2CCN(C3CCCCC3)CC2)c2noc3c2c1C(=O)c1ccccc1-3 | 11.2µM*
Clc1cccc(-c2ccc(CN3CCN(C4CCNC4)CC3)o2)c1 (stereo not given) | i
COC1CCOC2(CCN(C(=O)c3ccc(F)cc3)CC2)C1 (stereo not given) | 28.6%
COc1ccccc1C(=O)N1c2ccccc2C(C)(c2ccc(Cl)cc2)CC1(C)C (stereo not given) | 8.91µM*
CCOc1ccc(CC(=O)NC2CCc3n[nH]c(=O)n3CC2)cc1OCC (stereo not given) | 20.6%
Cc1cccc(-c2noc([C@@H]3Cc4nc[nH]c4CN3C(=O)Nc3cccc(F)c3)n2)c1 | 12.6µM*
Cc1noc(C)c1-c1cc2cc(CNC3CC3)oc2c(NC2CCN(C)CC2)n1 | -13.7%[44.1 µM]
CCCCNC(=O)C1c2ccccc2C(=O)N(CCOC)C12CCCCC2 (stereo not given) | -13.3%
COCCN1C(=O)CC[C@]2(C(=O)N(C)CCc3ccncc3)CCCC[C@@H]12 | -18.5%
COc1ncccc1-c1nc(N2CCOCC2)cc2c1CN(CC(F)(F)F)C2=O | 76.7%[44.1 µM]
COc1ccc(-c2nnc(C[C@@H]3C[C@@H](C(C)C)[C@H](CN(C)CCC#N)C=C3C)o2)cc1 | 7.94µM*
CCn1cc(C(=O)NC2CCc3nnc(C4CC4)n3CC2)cn1 (stereo not given) | 31.5%
Cc1ccc2nc(NC(=O)Cn3nc4c(cc3=O)CCCCC4)sc2c1 | 2.7%
COc1ccc(S(=O)(=O)N(CCc2ccccc2)CC(=O)NCc2ccccc2)cc1 | i
CCc1nc2c(c(-c3ccc(OC)cc3)n1)CCN(Cc1cccc(NC(C)=O)c1)CC2 | 12.6µM*
Cc1cccc(C)c1OCc1cc(C(=O)N(C)CCCC2CCCC2)no1 | -2.1%
CC(C)N[C@H]1C[C@@H](Cc2cc(-c3ccccc3)on2)C1(C)C | -8.3%[44.1 µM]
Cc1ccsc1CN1CCCC(CO)CCNC(=O)CC1 (stereo not given) | -14.8%
SMILES | Pf Dd2 inh
COc1ccc(CNC(=O)Cc2c(C)c3cc4c(C)coc4c(C)c3oc2=O)cc1 | -1.4%
COCCNC(=O)C[C@@H]1C[C@@H](C(C)C)[C@H](CNC(=O)CCC(=O)O)C=C1C | 5.2%[44.1 µM]
Cc1ccc(CCNC(=O)C(C)n2nc(C)c3c(C)n(-c4ccc(C)cc4)nc3c2=O)cc1 (stereo not given) | i
C=CCNC(=O)Cc1ccc(N(Cc2ccccc2)C(=O)c2ccco2)cc1 | i
CN(C)c1ccc(C(=O)N2CC[C@@H](CC(=O)O)[C@@H](CCN3C[C@@H]4C[C@H](C3)c3cccc(=O)n3C4)C2)cc1 | -14.5%
COCCN1C(=O)[C@@H]2C[C@@H](CN2Cc2ccc(C(F)(F)F)cc2)Oc2ccccc21 | 14.1µM*
c1ccc(OCc2cc(CC3(NCc4ccc5c(c4)OCO5)COC3)no2)cc1 | -7.5%[44.1 µM]
CCc1nc2c(c(-c3ccc(O)cc3)n1)CCN(Cc1cccnc1)CC2 | i
Cc1cccc(Cl)c1NC(=O)N1CCC2(CC1)C(C(=O)O)CC(=O)N2C (stereo not given) | -3.0%
COc1ccc(-c2noc(Nc3ccc(C)c(C)c3)n2)cc1 | -13.0%
CCc1cn[nH]c1C1CCCN(C(=O)c2oc3cc(C)ccc3c2C)C1 (stereo not given) | 0.8%
CNC(=O)[C@@H]1C[C@@H](n2cc(CNC(=O)Nc3ccc(Cl)cc3)nn2)CN1 | -5.7%
Cc1cc(C(=O)N2C[C@@H](Oc3cccnc3)C[C@H]2C(=O)N2CCCC2)n(C)n1 | i
CC1(c2cccnc2)N(Cc2ccccc2)C(=O)OC12CCN(C(=O)COc1ccccc1)CC2 (stereo not given) | 6.31µM*
CC(=O)c1ccc(N2CCN(c3ncnc4c3cnn4C)CC2)cc1 | i
O=C(NCc1ccncc1)C1CCc2nc(N3CCN(C(=O)C4CCC4)CC3)sc2C1 (stereo not given) | i
CC(C)c1ccc(CN2CC[C@@H]3OCC(=O)N(Cc4ccccc4)[C@H]3CC2)cc1 | 10µM*
CCCS(=O)(=O)N[C@@H]1CN(C)C[C@H]1CN(C)C | 15.8%
